We go through 40 compounds from PubChem BioAssay (NCI).

Compounds without any hit were thinned out: in the full panel of roughly 83,000, 20% have a hit.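 Compound tested at a single concentration for 48 hours in 96-well plates; a percent growth value below 10 was scored as active.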 Unmarked numbers belong to inactive results. Active and inactive are the calls of the source.

The test system of the assay is NCI/ADR-RES ovarian. Description: NCI-60 one-dose screen, 48 h (100 = growth as untreated, 0 = no growth, -100 = all killed). Conditions: 10 µM unless noted. The protocol:
Growth inhibition of the NCI/ADR-RES human […] tumor cell line is measured as a screen for anti-cancer activity. Cells are grown in 96 well plates and exposed to the test compound for 48 hours. Compounds are tested at a single concentration, which is 10^-5 M for most compounds. The reported endpoint is percent growth (GI% or GIPRCNT), where numbers from 0 - 100% represent growth inhibition, and numbers from -100% - 0 represent cell death. For example, a value of 40 represents 60% growth inhibition. A value of 0 means no net growth occurred over the course of the experiment. A value of -40 indicates 40% of cells at the beginning of the experiment died by the end of the experiment. A value of -100 means all cells are dead at the end of the experiment.
NCI-60 Human Tumor Cell Lines Screen was performed using the standard one-dose NCI protocol, which is described in more detail at https://dtp.cancer.gov/discovery_development/nci-60/default.htm.
Compounds with GIPRCNT values below 10 were considered active. Activity score was based on GIPRCNT using the following formula: […]
Score is 0 for GIPRCNT values of 100 or above, 50 for GIPRCNT values of 0, and 100 for GIPRCNT values of -100.
For the compound `Cc1nc2sc(C(=O)Nc3ccccc3)c(N)c2cc1C(=O)c1ccc(C(F)(F)F)cc1`, the growth is 99%.
On to `Fc1ccc2nc3c(cc2c1)CSc1nnc(-c2ccc[nH]c2=S)n1N3`, for which the growth is 103%.
For `COc1ccc(/C=C(/c2ccccc2)[N+](=O)[O-])cc1`, the growth was 7.74% (active).
With `CN1CCN(C(=O)OCc2nc3c(N4CCOCC4)nc(-c4ccccc4)nc3n2C)CC1`, the growth is -16.2% (active).
Regarding `COc1ccc(C(=O)c2cc3c(N)c(C(=O)Nc4cccc(Cl)c4)sc3nc2C)cc1`, the growth was 8.84% (active).
As for `O=C(c1ccccc1)N1N=C(c2ccc(-n3ccc(C(F)(F)F)n3)cc2)CC1c1ccc[nH]1` (stereo not given), the growth is 90.2%.
As for `COc1cc2nc(-c3ccc(-c4nn[nH]n4)cc3)[nH]c(=O)c2cc1OC`, the growth was 101%.
Consider `Clc1nc(Nc2ccccc2)nc(Nc2ccccc2)n1`, for which the growth was 94.6%.
Next, `COc1ccc(-c2nc(N/N=C/c3cccc(Br)c3)nc(N3CCOCC3)c2C#N)cc1`: 83.3%.
The figure for `CC1(c2ccccc2)NC(=O)N(CC(=O)Nc2cccc(I)c2)C1=O` (stereo not given) is 92.7%; for `O=C(NNc1nc(Cl)nc(N2CCN(C(c3ccccc3)c3ccccc3)CC2)n1)c1ccccc1` it is 20.7%; for `CCOC(=O)c1cnc2c(cnn2CC)c1NN=C(C)C` it is 83.3%.
In the case of `CC(=O)O[C@H]1CC[C@@]2(C)[C@@H](CC[C@@H]3[C@@H]2CC[C@@]2(C)[C@H]3CC[C@]2(O)C(C)=O)C1`, the growth is 96%.
As to `COc1ccc(C(O)c2cc3c(N)c(C(=O)Nc4ccc(Br)cc4)sc3nc2C)cc1` (stereo not given), the growth was 18.5%.
`Clc1nc(Cl)c2ncn(CCOCCn3cnc4c(Cl)nc(Cl)nc43)c2n1`: the growth was -56% (active).
Take `C=C1C(=O)O[C@H]2[C@H]1CC/C(CNC(=O)/C=C/c1ccccc1F)=C\CC[C@@]1(C)O[C@@H]21`: the growth is 77.7%.
Next, `CC(C)[N+](C)(CCOC(COc1ccccc1)COc1ccccc1)C(C)C`: 107%.
As for `O=[N+]([O-])c1cccc(-c2nc(-c3ccc(Cl)cc3Cl)cn2-c2ccccc2)c1`, the growth was -1.46% (active).
As to `C=C1C(=O)O[C@H]2[C@H]1CC/C(COC(=O)CCCc1c[nH]c3ccccc13)=C\CC[C@@]1(C)O[C@@H]21`, the growth was 72.2%.
Take `COc1ccc(C(=O)c2cc3c(N)c(C(=O)Nc4cccc(OC)c4)sc3nc2C)cc1`: the growth is 4.09% (active).
Regarding `Clc1ccc(N2N=C(c3cccc(Nc4ccncc4)c3)CC2c2ccc3c(c2)OCO3)cc1` (stereo not given), the growth was 31.2%.
In the case of `CCCCCCCCCCCCCCCC(=O)OC[C@@]1(O)C[C@@]23CC[C@@H]4C(C)(C)CCC[C@@]4(C)[C@@H]2CC[C@H]1C3`, the growth was 102%.
The figure for `CCCCCCCCCCCCC1CCC/C=C\CCC(=O)O1` (stereo not given) is 102%; for `N#CSCC1CC(O)(c2ccccc2)C(c2ccccc2)C(c2ccc(F)cc2)O1` (stereo not given) it is 35.3%; for `O=C(O)/C=C\C(=O)N1C/C(=C\c2ccccc2Cl)C(=O)/C(=C/c2ccccc2Cl)C1` it is 4.6% (active).
In the case of `C=C1C(=O)O[C@H]2[C@H]1CC/C(COC(=O)NCCc1c[nH]c3ccc(Cl)cc13)=C\CC[C@@]1(C)O[C@@H]21`, the growth is 33.9%.
Next, `COc1cc2nc(-c3ccc(C(F)(F)F)cc3)cc(OCCN3CCC(O)CC3)c2cc1OC`: 53.5%; `COc1ccc(-c2nc(SCCC(C)C)nc(N/N=C(/C)c3ccc(C)cc3)c2C#N)cc1`: 89.8%; `COC(=O)Nc1nc2ccc(C(=O)c3cccc(I)c3)cc2[nH]1`: -0.725% (active).
Next, `CC(=O)N1c2ccccc2NC2=C(C(=O)N(C)C2(C)C)C1C` (stereo not given): 102%; `COc1ccc(C2CC(c3cccc(Nc4ccncc4)c3)=NN2c2cc(Cl)cc(Cl)c2)cc1` (stereo not given): 66.8%.
For `COc1ccc(C(O)c2cc3c(N)c(C(=O)Nc4ccccc4)sc3nc2C)cc1` (stereo not given), the growth was 13.7%.
For the compound `C[C@]12CCc3nc(Nc4cccc(O)c4)sc3C1=CC[C@@H]1[C@@H]2CC[C@]2(C)/C(=N\NC(N)=S)CC[C@@H]12`, the growth was 47.8%.
Regarding `BrC(Br)(Br)c1cnc2ccccc2n1`, the growth was 44.3%.
The figure for `CCc1c(Nc2ccc(C)cc2)[nH]c(N)nc1=S` is 105%; for `COc1cccc(-c2nc3occn3c2-c2ccnc(NCCCNS(=O)(=O)c3cccc(F)c3)n2)c1` it is 85.8%; for `CCCCCCN(C)Cc1ccc(OCCOc2ccc(CN(C)CCCCCC)cc2)cc1` it is 1.98% (active).
For `O=C1CCCN1c1cccc2cccnc12`, the growth is 99.3%.
The figure for `Fc1ccc(-n2cc(COc3ncnc4sc5c(c34)CCCC5)nn2)cc1Cl` is 95.1%.
Take `Cn1c(COC(=O)NCCc2ccccn2)nc2c(N3CCOCC3)nc(Cl)nc21`: the growth is 18.9%.
